DT40 TDP1 CPT = growth inhibition of DT40 Tdp1-/-;hTDP1 cells with camptothecin (screen for TDP1 inhibitors); chicken DT40 Tdp1-/-;hTDP1 cells + 20 nM CPT, ATP luminescence, 48 h; Potency, µM (highest dose often 46.2 µM), for inactives: top-dose activity change, negative = growth inhibition, actives largely listed as inhibitors; actives 12% (n = 420,000); AID 686979; also: potency is read from the fitted curve at half-maximal effect; % is scaled to controls: 0 for no effect and ±100 for the full control effect; nearly all actives have a fitted effect of over 55% in size
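Chicken DT40 Tdp1-/- cells complemented with human TDP1, 400 cells/well, exposed to compounds plus 20 nM camptothecin for at least 48 h at 37 C; viability read as ATP content by CellTiter-Glo luminescence.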
DRD3 agonist = D3 dopamine receptor (human) agonism; P35462; D3R DiscoveRx beta-arrestin cells, luminescence, 90 min; max activation, %; actives 0.58% (n = 410,000); in the data active = max activation above about 30%; also: 0% is about no effect
Target sequence (P35462 whole entry, looked up): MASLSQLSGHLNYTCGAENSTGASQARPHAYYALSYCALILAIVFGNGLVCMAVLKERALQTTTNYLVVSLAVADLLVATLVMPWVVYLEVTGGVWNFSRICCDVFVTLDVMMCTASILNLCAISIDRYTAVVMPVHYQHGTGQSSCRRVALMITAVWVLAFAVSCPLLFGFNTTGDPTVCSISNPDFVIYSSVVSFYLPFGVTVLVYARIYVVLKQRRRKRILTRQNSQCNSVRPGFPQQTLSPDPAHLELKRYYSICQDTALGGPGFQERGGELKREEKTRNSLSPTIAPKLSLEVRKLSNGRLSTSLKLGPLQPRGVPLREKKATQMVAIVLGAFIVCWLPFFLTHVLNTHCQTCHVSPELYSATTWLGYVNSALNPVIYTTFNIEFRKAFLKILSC
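Cells at 1500/well, incubated overnight, then treated with pinned compounds (dopamine as control) for 90 min at 37 degrees C. DiscoveRx reagent added for 30 - 60 minutes at room temperature; luminescence read.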
ClpP mod = qHTS Assay for Activators of ClpP; ATP-dependent Clp protease proteolytic subunit (Bacillus subtilis (strain 168)), P80244; purified B. subtilis ClpP, FRET peptide cleavage, 20 min; Potency, µM (series often up to 57.5 µM), for the others: at the top dose activity change, negative = active; actives 1.9% (n = 340,000); AID 651965, 2013; active = well fitted falling curve with a large enough effect; inconclusive = small, poorly fitted or top-dose-only effect; inactive = no such curve, though single readings can be large or run the other way; also: potency is read from the fitted curve at half-maximal effect; the source files actives as falling curves though it sought activators and does not explain the sign; nearly all actives have a fitted effect of over 65% in size
Target sequence (P80244 whole entry, looked up): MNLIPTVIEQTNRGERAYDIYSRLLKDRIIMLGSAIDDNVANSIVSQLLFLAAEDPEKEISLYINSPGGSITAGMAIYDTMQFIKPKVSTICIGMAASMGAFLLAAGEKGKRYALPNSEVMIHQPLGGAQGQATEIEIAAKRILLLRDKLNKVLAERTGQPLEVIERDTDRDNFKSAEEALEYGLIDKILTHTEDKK
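Purified B. subtilis ClpP, 10 microg/mL final in Tris/HCl pH8 with KCl, BSA, glycerol and Tween-20, cleaved an Abz/nitrotyrosine-quenched decapeptide. Fluorescence (ex 320, em 430) was read at 0 and 20 min at room temperature. Delta was normalized to 5.8 microM ADEP and DMSO/no-enzyme controls.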
IL-1B inflam inh = inflammasome signaling inhibition, IL-1 beta readout. THP-1 LPS/ATP IL-1B secretion, AlphaLISA, 16 h; active compounds read low. activity change, % at 57.5 µM. actives 4.7% (n = 360,000). AID 743279; in the data active = activity change below about -50%; inconclusive = mostly about -30% to -49%; also: % is scaled to controls: 0 for no effect and ±100 for the full control effect
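Secreted IL-1B measured by AlphaLISA bead assay after 16 h compound exposure of THP-1 cells; compounds (final up to 57.5 uM) added 1 h before LPS (250 ng/mL) and ATP (1.25 mM) stimulation; lower signal means less secretion.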
TDP1 cell noCPT = qHTS for Inhibitors of human tyrosyl-DNA phosphodiesterase 1 (TDP1): qHTS in cells in absence of CPT. actives 15% (n = 420,000). Potency, µM (titrated, usually from 46.2 µM), without a hit: top-dose activity change, negative = growth inhibition, actives largely listed as inhibitors. DT40 Tdp1-/- hTDP1 cells, no CPT, ATP luminescence, 48 h. AID 686978, 2013; also: potency is read from the fitted curve at half-maximal effect; % is scaled to controls: 0 for no effect and ±100 for the full control effect; nearly all actives have a fitted effect of over 55% in size
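No-CPT arm: Tdp1-/-;hTDP1 DT40 cells (400/well) plus compounds, incubated ≥48 hr at 37 °C. Readout CellTiter-Glo luminescence.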
DRD3 antagonist = blocks the human D3 dopamine receptor; P35462; D3R cells, DiscoveRx beta-arrestin luminescence, antagonist mode; active compounds read low; max response, negative = inhibition, %; actives 2.5% (n = 360,000); AID 652054; in the data active = max response below about -50%; inconclusive = no clear call, values can overlap the other calls; also: % is scaled to controls: 0 for no effect and ±100 for the full control effect
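Cells plated overnight at 1500 cells/well, then exposed to library compounds with dopamine controls for 90 minutes at 37 degrees C. DiscoveRx reagent added for 30–60 minutes at room temperature; luminescence read, quantitative HTS format.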
Numbers without * were called inactive; ? = inconclusive; . = not tested or not shown. In the library only some 21% were active in any assay of this set; here they are far more common. Unless noted, calls follow the shape of the dose curve; as a rule, active = well fitted inhibition curve with a large enough effect; inconclusive = small, poorly fitted or top-dose-only effect; inactive = flat fitted curve, though single readings scatter.

SMILES	DT40 TDP1 CPT	DRD3 agonist	ClpP mod	IL-1B inflam inh	TDP1 cell noCPT	DRD3 antagonist
COc1ccc(OCc2nc(-c3ccc(OC)c(OC)c3)no2)cc1	16µM*	5	-4%	.	?	.
Nc1nc(-c2ccc(Cl)cc2)cc(C(F)(F)F)n1	-16%	-1	-24%	-4	-1%	1
CCOc1ccc(S(=O)(=O)N(CC(=O)NCCc2ccc(OC)cc2)c2ccccc2)cc1	-5%	-1	-2%	.	3%	.
O=C(C1CCC(CNS(=O)(=O)c2cccc3nsnc23)CC1)N1CCN(c2ccccn2)CC1 (configuration not stated)	?	5	-8%	10	23µM*	31
NC(=O)c1ccc(SCC(=O)OCC(=O)NC2CCCCCCC2)c([N+](=O)[O-])c1	-28%	-1	-1%	-1	0%	-11
O=C(CN(Cc1ccc(Br)cc1)S(=O)(=O)c1ccccc1)NCC1CCCO1 (configuration not stated)	?	6	-2%	-4	?	14
COc1ccc(NC(=O)COc2nsnc2N2CCOCC2)c(OC)c1	-26%	6	-2%	4	-10%	-12
COc1cccc(OCc2cc(/C=N/NC(=O)c3ccn[nH]3)ccc2OC)c1	?	5	-3%	34	26µM*	16
Cc1ccc(-c2nnc(Nc3ccc(O)cc3)c3ccccc23)cc1S(=O)(=O)NCc1nc2ccccc2[nH]1	-5%	7	0%	.	-12%	.
CCOc1cc(N2CCOCC2)c(OCC)cc1NC(=O)c1ccc(S(C)(=O)=O)cc1	-2%	-3	.	-3	-21%	-5
COc1cccc(NC(=O)/C(C#N)=C\c2cn(Cc3ccc(C)cc3)c3ccccc23)c1	10µM*	-11	1%	.	5.8µM*	.
CCn1c(C)nc2cc(C(=O)NNC(=S)Nc3ccccc3)ccc21	-6%	0	.	-2	2%	-15
COCCCNC(=O)c1c(N)n(/N=C/c2ccccn2)c2nc3ccccc3nc12	10µM*	12	-2%	?	10µM*	42
COCCCNc1ncnc2onc(-c3ccc(F)cc3)c12	4%	2	6%	.	?	.
CC(C)(CC(=O)O)CC(=O)NCc1c(Cl)cccc1Oc1ccccc1	-6%	11	.	5	-2%	10
CC1CCCC(NC(=O)COC(=O)c2cc(S(=O)(=O)N3CCCCC3)ccc2N2CCOCC2)C1C (configuration not stated)	-26%	-3	-2%	2	?	-9
Cc1nc2nc(C)c(NS(=O)(=O)c3ccc(Cl)cc3)c(=O)n2[nH]1	-3%	6	.	19	-22%	-15
COc1ccc(C)cc1-n1c(SCC(=O)Nc2cc(C)on2)nc2sc(C)c(C)c2c1=O	12µM*	1	-5%	-10	8.2µM*	1
CCOc1ccc2nc(N3CCCC(C(=O)NCc4ccc(C)cc4)C3)sc2c1 (configuration not stated)	?	8	1%	.	?	.
O=C1CC(Sc2cccs2)C(=O)N1c1ccccc1 (configuration not stated)	3.7µM*	17	.	-27	3.7µM*	-3
Cc1cc(C)c(NC(=O)c2nc3ccccc3nc2N2CCCCC2)c(C)c1	?	6	0%	.	26µM*	.
Cc1ccc(C)c(CN2C(=O)C(O)(c3c[nH]c4ccccc34)c3ccccc32)c1 (configuration not stated)	29µM*	-3	-5%	.	23µM*	.
CC(C)[C@H](N)C(=O)N[C@H]1CCC2C3CC=C4C[C@@H](O)CC[C@]4(C)C3CC[C@@]21C (some centres not stated)	?	1	0%	-106*	?	-12
Cc1cc(C)cc(C(=O)N2CC(C)SC2=Nc2cccc(S(=O)(=O)N(C)C)c2)c1 (configuration not stated)	?	-18	-1%	-2	?	20
O=C(COc1ccc(F)cc1)N1CCC(Cc2ccccc2)CC1	?	2	0%	-12	-15%	-2
SMILES	DT40 TDP1 CPT	DRD3 agonist	ClpP mod	IL-1B inflam inh	TDP1 cell noCPT	DRD3 antagonist
Brc1cc(Br)c2ncnc(N3CCCCC3)c2c1	21µM*	-4	-1%	-18	13µM*	21
COc1ccc(NCc2nnc(SCCN3CCCCC3)n2-c2ccc(C)cc2)cc1	-4%	-4	10%	-21	-9%	-25
C[C@@H]1COc2cc(N3CCN(Cc4ccccc4F)CC3)ccc2S(=O)(=O)N1	-1%	3	1%	39	-12%	-29
CC1=C(C(=O)OCC2CCCO2)C(c2ccncc2)C2=C(CCCC2=O)N1 (configuration not stated)	0%	-5	22µM*	-1	8%	1
COc1ccc(-c2cn(-c3ccc(C)cc3C)c(=S)[nH]2)cc1OC	?	16	.	17	21µM*	-10
O=C(Nc1cccc(NC(=O)c2ccccc2[N+](=O)[O-])n1)c1ccccc1[N+](=O)[O-]	6.5µM*	4	-3%	6	9.2µM*	-2
Oc1ccc(/C=N/N2CCOCC2)c(O)c1O	4.1µM*	6	.	-19	4.1µM*	5
O=C(CNC(=O)C1CCCCC1)OCC(=O)c1ccccc1	6%	.	-1%	.	-22%	.
CC1=C(C(=O)OC(C)C)C2(O)C(=O)c3ccccc3C2(O)N1 (configuration not stated)	-30%	-5	-2%	-13	-24%	?

Source: PubChem (National Center for Advancing Translational Sciences (NCATS))
